Measured values published in PubChem BioAssay (NCI).
The panel holds about 83,000 compounds, 20% with a hit somewhere; the sample as a whole holds those more often.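 In brief: 96-well plates, 48 h treatment, single concentration, percent growth endpoint.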 A number with no mark means an inactive call. Active and inactive are the calls of the source. The calls were made as follows: active = growth percent below 10; inactive = the rest.

System: HL-60(TB) leukemia
Experiment: NCI-60 one-dose screen, 48 h (100 = growth as untreated, 0 = no growth, -100 = all killed)
Settings: 10 µM unless noted

SMILES | growth
CCC(C)(C)C1CCC(O)CC1 (stereo not given) | 83.8%
COc1cc(Cl)cc(-c2nn(-c3cccc(NC(=O)c4cc(C(F)(F)F)cc(C(F)(F)F)c4)c3)cc2-c2ccncc2)c1 | 84.3%
O=C(Nc1ccc(F)c(Cl)c1)c1n[nH]c(=O)c2ccccc12 | 86.2%
N#Cc1cccc(C2C3=C(COC3=O)N(CCO)c3cc4c(cc32)OCO4)c1 (stereo not given) | -32.1% (active)
CC(C)C[C@H](NC(=O)/C=C/Cn1ccc2ccccc2c1=O)B(O)O | 24.2%
NS(=O)(=O)c1ccc(-n2nc(-c3ccc(Cl)cc3)ccc2=O)cc1 | 83.7%
O=C(Oc1cccc2ccccc12)Oc1cccc2ccccc12 | 88.4%
C#C[C@@]1(O)[C@@H](CO)O[C@@H](n2cc(C(F)(F)F)c3c(N)ncnc32)[C@@H]1O | -37.6% (active)
CN(C)c1ccc2cc(-c3ccccc3F)c(N)nc2c1 | 5.36% (active)
CN(C)c1ccc(/C=C/c2ccnc3c(O)cccc23)cc1 | -26% (active)
CCOC(=O)NC1=NCC(C)(C)S1 | 67.9%
NC(=O)c1ccc(-c2cccc3c(=O)nc(N4CCOCC4)oc23)cc1 | 97.5%
COc1ccc(C2C(C#N)=C(N)Oc3c2sc2c(C)cccc32)cc1 (stereo not given) | -13.9% (active)
COC(=O)CCC1=C(CC(=O)OC)C(C)=N/C1=C\c1[nH]c(-c2ccc[nH]2)cc1OC | 44.2%
N#CCCN=Nc1c(O)[nH]c2ccc([N+](=O)[O-])cc12 | 96.6%
O=c1n(C2OC(CO)C(O)C2O)ccc2nccn12 (stereo not given) | 101%
O=C(Nc1c(Cl)cc(Cl)cc1Cl)ON=C1CCCCC1 | 101%
COC(=O)C1=C(C)NC(C)=C(C(=O)OC)C(N2C(=O)CCC2=O)C1 (stereo not given) | 90.8%
O=C(Nc1ccccc1Cl)c1ccc(NC2=C(Cl)C(=O)N(C3CCCCC3)C2=O)cc1 | -36.7% [30 µM] (active)
CCCc1cc(=O)oc2c(C(=O)CC(C)C)c(O)c(CC=C(C)C)c(O)c12 | 2.72% (active)

SMILES | growth
CC(=O)Nc1ccc2c(c1)C(N1CC3CCC(CC3)C1)c1ccccc1-2 (stereo not given) | 52.3%
CCCCNc1ccc(-c2ccc(NCCCC)cc2)cc1 | 45.4%
Cc1c(C)c2c(c(C)c1NC(=O)CCCCCCC(=O)O)CCC(C)(CCCC(C)CCCC(C)CCCC(C)C)O2 (stereo not given) | 75.1%
COc1ccc(Nc2nc(NCCNc3ccnc4cc(Cl)ccc34)nc(N3CCOCC3)n2)cc1 | 22.8%
COc1ccc(CNc2nccnn2)cc1 | 69.9%
C=C1C(=O)O[C@H]2[C@H]1CC/C(COC(=O)NCc1ccc(Cn3c(=O)sn(-c4ccc(OC)cc4)c3=O)cc1)=C\CC[C@@]1(C)O[C@@H]21 | -18% (active)
C=C(C)CCC(C)N1CCC(N2CCC(C(=O)NCCc3ccccc3)CC2)CC1 (stereo not given) | 27.4%
O=C1Nc2ccccc2C12CC(c1ccc(Cl)cc1)=NN2 (stereo not given) | 99.1%
CCN1/C(=C/C=C/c2n(-c3ccccc3)c3ccc(-c4nc5ccccc5s4)cc3[n+]2CC)N(c2ccccc2)c2ccc(-c3nc4ccccc4s3)cc21 | 6.43% (active)
O=C(NC(Cc1ccc(O)cc1)C(=O)N=Nc1c(O)[nH]c2ccccc12)c1ccccc1 (stereo not given) | 101%
CN1CCN(Cc2ccc(NC(=O)c3cncc(C#Cc4cnc5ccc(Cl)nn45)c3)cc2C(F)(F)F)CC1 | -17.6% (active)
N#C/C(=C\c1ccc2c(c1)OCO2)c1ccccc1 | 62%
O=C1c2c(c3c4cccc(F)c4[nH]c3c3ccc4ccccc4c23)C(=O)N1O | 31%
COC(=O)c1c(C(=O)OC)c2ccc3c4ncccc4ccc3n2c1C(=O)c1ccc(C)cc1 | 91.8%
COc1cc(C2CC(c3ccc(C)cc3)=NN2C=O)ccc1Oc1ccnc2cc(Cl)ccc12 (stereo not given) | 94.8%
O=C(Nc1ccccc1)c1ccco1 | 95.7%
CCOP(=O)(OCC)/C(=C\N1C(=O)CC(=O)NC1=S)C(=O)OC | 103%
O=C(CSc1nnc2sc(Nc3cccc(Cl)c3)nn12)c1ccc(F)cc1 | 82.7%
COc1c(C(=O)Nc2ccc(C)c(Br)c2)ccc2ccccc12 | 91.2%
Nc1nc(-c2ccc(Cl)cc2)nc2c1sc(=S)n2-c1ccccc1 | 103%
